In PubChem BioAssay (NCATS):
Where “and” joins values, the source holds several entries; their conditions need not be identical. Equal values may be shown once. Inconclusive results are not listed. Where a call stands in place of a potency, no number is given. Calls of active or inactive are those of the source. Unless noted, the call rests on the fitted dose curve; in most records, active means well fitted curve in the direction sought with a large enough effect; inconclusive means small, poorly fitted or top-dose-only effect, or another doubt; inactive means no such curve, though single readings can be large; an effect the other way counts as inactive or inconclusive.

Assays:
[1] = target: DNA repair nuclease/redox regulator APEX1 (Homo sapiens) (UniProt P27695); experiment: qHTS Validation Assay for Inhibitors of the Human Apurinic/apyrimidinic Endonuclease 1 (APE1) (AID 1705; further: potency means the concentration at half of the fitted maximal effect)
DNA repair nuclease/redox regulator APEX1 (Homo sapiens), sequence (P27695 whole entry, looked up): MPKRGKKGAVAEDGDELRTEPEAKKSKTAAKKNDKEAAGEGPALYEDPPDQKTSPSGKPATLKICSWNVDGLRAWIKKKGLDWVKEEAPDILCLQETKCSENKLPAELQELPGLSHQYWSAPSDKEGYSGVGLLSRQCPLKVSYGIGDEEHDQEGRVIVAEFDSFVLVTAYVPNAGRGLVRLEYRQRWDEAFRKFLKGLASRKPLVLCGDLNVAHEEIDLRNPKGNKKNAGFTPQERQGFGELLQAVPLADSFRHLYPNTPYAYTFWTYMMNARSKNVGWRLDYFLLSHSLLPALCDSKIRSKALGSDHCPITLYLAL
Summary of the method: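 Activity read as rising fluorescence (598 nm emission, 525 nm excitation) from incision of a TAMRA/BHQ-2 duplex carrying a THF abasic site (50 nM). Compound and enzyme sat 15 min at RT before substrate start; signal change between first and third 60-s reads.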

[2] = Counterscreen for APE1 Inhibitors: Fluorescent Dye Displacement Validation Assay (AID 1707)
Summary of the method: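 Assay buffer: Tris-HCl pH7.5 with 50mM NaCl, 2 mM MgCl2, 0.01% Tween-20. Dye 250 nM, duplex 50 nM final. Readout: decrease in ThO endpoint fluorescence, 480 nm excitation, 540 nm emission.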

[3] = qHTS for differential inhibitors of proliferation of Plasmodium falciparum line D10 (AID 1877);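 further: parasites grown with compound for 72 h before DNA staining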; further: potency means the concentration at half of the fitted maximal effect
[4] = qHTS for differential inhibitors of proliferation of Plasmodium falciparum line Dd2 (AID 1882); conditions: Potency: Plasmodium falciparum Dd2 proliferation inhibition; further: nearly all actives have a fitted effect of over 65% in size; further: potency means the concentration at half of the fitted maximal effect
Summary of the method: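 Dd2-infected erythrocytes (0.3% parasitemia, 2.5% hematocrit final) incubated with compound 72 h at 37 C, 5% CO2; lysed with saponin/Triton buffer containing SYBR Green I, incubated overnight in the dark, then read by fluorescence (485/535 nm). Normalized to 0.29 uM artemisinin and DMSO.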

[5] = target: ATP-dependent DNA helicase Q1 (Homo sapiens) (UniProt P46063); experiment: qHTS Validation Assay for Inhibitors of RecQ-Like Dna Helicase 1 (RECQ1) (AID 2353)
ATP-dependent DNA helicase Q1 (Homo sapiens), sequence (P46063 whole entry, looked up): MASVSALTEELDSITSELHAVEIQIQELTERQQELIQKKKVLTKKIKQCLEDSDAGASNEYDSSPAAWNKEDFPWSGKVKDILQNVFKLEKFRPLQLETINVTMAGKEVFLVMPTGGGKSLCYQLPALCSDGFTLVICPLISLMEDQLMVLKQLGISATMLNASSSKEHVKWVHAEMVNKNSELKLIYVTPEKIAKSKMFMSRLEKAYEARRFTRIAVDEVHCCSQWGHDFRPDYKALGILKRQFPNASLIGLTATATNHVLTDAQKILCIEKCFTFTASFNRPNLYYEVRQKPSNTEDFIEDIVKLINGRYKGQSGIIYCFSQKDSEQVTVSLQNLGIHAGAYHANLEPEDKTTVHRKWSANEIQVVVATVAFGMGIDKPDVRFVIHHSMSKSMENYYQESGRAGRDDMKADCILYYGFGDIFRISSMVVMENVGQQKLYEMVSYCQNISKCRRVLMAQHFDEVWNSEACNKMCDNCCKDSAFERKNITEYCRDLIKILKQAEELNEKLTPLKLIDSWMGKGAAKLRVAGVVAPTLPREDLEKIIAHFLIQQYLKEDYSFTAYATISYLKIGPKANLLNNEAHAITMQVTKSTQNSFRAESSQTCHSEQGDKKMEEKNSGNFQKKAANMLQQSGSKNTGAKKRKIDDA
Summary of the method: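 50 nM RECQ1T1 preincubated 15 min with compound in Tris pH 8.0 buffer with MgCl2, DTT, Tween-20 and 2.5 ug/ml poly(dI-dC); started with 200 nM TAMRA/BHQ-2 forked duplex and 2 mM ATP. Unwinding read as fluorescence (525/598 nm), two reads 2 h apart.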

[6] = Validation screen for small molecules that induce DNA re-replication in MCF 10A normal breast cells (AID 463097); further: nearly all actives have a fitted effect of over 60% in size
Summary of the method: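 Read-out is Hoechst total nuclear intensity by fluorescence scanning imager, flagging increased high-DNA-content nuclei. Compounds were incubated with MCF 10A cells for 48 hr (37 C, 5% CO2) before 40 min staining.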

[7] = Quantitative high throughput screen for delayed death inhibitors of the malarial parasite plastid, 96 hour incubation (AID 488745); further: nearly all actives have a fitted effect of over 70% in size; further: potency means the concentration at half of the fitted maximal effect
Summary of the method: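 Luciferase-expressing P. falciparum in erythrocytes (2% hematocrit, 0.1% parasitemia) incubated with compound for 96 h at 37 C, 5% CO2, in RPMI 1640 with 0.5% Albumax. Growth inhibition read as decreased luminescence.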

[8] = Quantitative high throughput screen for delayed death inhibitors of the malarial parasite plastid, 48 hour incubation (AID 488752); further: nearly all actives have a fitted effect of over 65% in size; further: potency means the concentration at half of the fitted maximal effect
Summary of the method: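 Erythrocytes infected with firefly luciferase-expressing P. falciparum (2% hematocrit, 0.1% parasitemia) cultured with compound for 48 h at 37 C, 5% CO2, in RPMI 1640/0.5% Albumax. Growth inhibition read as loss of luminescence.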

[9] = target: M-phase phosphoprotein 8 (Homo sapiens) (UniProt Q99549); experiment: qHTS Validation Assay for Inhibitors for MPP8 Chromodomain Interactions with Methylated Histone Tails (AID 488949); further: nearly all actives have a fitted effect of over 55% in size; further: potency means the concentration at half of the fitted maximal effect
M-phase phosphoprotein 8 (Homo sapiens), sequence (Q99549 whole entry, looked up): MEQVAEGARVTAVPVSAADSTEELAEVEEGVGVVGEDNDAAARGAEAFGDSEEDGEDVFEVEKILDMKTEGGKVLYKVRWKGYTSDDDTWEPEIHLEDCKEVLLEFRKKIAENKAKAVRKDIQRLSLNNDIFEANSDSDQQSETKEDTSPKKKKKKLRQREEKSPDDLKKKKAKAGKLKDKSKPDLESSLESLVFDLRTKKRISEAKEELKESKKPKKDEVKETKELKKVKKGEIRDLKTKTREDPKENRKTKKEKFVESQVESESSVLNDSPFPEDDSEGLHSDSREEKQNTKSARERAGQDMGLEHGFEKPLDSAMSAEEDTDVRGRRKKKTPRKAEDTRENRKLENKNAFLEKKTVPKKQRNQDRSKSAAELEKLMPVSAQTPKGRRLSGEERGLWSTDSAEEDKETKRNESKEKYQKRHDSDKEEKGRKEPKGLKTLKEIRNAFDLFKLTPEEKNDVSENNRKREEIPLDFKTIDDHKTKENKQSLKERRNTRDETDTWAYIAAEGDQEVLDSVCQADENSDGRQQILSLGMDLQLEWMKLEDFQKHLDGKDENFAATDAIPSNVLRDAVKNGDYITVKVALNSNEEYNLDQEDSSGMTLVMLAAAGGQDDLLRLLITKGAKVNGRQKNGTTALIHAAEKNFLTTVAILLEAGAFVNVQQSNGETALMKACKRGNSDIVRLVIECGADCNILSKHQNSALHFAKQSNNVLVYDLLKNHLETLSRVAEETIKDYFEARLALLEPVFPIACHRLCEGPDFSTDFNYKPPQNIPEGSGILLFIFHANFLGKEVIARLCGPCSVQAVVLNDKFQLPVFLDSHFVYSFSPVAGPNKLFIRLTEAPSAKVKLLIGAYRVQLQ
Summary of the method: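 AlphaScreen proximity signal from streptavidin donor and Ni-chelate acceptor beads (10 ug/mL each) reported binding of MPP8 to trimethyl-K9 H3(1-18) peptide, both at 50 nM. The complex formed 30 min before a 30 min compound exposure at room temperature, in PBS pH 7.4.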

[10] = target: Transient receptor potential cation channel subfamily V member 1 (Homo sapiens) (UniProt Q8NER1); experiment: HTS Assay for Compounds that Act as Enhancers of the Vanilloid Receptor 1 (AID 488979)
Transient receptor potential cation channel subfamily V member 1 (Homo sapiens), sequence (Q8NER1 whole entry, looked up): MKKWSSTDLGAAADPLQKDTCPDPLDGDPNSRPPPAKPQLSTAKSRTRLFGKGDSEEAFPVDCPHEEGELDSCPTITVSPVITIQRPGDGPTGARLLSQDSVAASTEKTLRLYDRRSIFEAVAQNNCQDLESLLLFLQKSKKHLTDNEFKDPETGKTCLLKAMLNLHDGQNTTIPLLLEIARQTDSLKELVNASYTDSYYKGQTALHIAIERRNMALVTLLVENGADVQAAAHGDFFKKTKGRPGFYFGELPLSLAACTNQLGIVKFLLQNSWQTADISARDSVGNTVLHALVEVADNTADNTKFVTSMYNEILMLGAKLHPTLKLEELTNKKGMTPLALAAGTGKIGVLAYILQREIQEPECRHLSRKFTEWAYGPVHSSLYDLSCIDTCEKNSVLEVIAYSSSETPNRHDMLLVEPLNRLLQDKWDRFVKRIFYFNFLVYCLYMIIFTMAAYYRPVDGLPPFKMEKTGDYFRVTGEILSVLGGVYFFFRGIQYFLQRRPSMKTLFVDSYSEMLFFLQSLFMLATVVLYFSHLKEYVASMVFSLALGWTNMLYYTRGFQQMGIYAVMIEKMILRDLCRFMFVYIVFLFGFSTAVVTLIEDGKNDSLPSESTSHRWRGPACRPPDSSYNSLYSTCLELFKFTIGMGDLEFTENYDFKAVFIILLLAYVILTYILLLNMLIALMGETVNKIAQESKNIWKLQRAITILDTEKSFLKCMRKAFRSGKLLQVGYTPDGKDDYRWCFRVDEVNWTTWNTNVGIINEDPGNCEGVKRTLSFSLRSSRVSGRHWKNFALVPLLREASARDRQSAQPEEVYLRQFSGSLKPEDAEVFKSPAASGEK
Summary of the method: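 TRPV1-expressing cells loaded with Fluo-8 calcium dye; compounds added and calcium influx read kinetically for 3 min (agonist phase), then capsaicin at EC20 added and read 2 min more for enhancement. Fluorescence ex 480/em 520 nm.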

[11] = target: Thyrotropin receptor (Homo sapiens) (UniProt P16473); experiment: qHTS Assay for Antagonists of the Thyroid Stimulating Hormone Receptor (AID 488980); further: series mostly up to about 58 µM
Summary of the method: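 Inhibition of cAMP raised by EC80 TSH (4 nM final) was read by HTRF, with lysate cAMP competing against cAMP-d2 for cryptate antibody after 30 min at room temperature. The cells were transfected HEK293 held in phosphodiesterase inhibitor RO 20-1724 at 70 uM.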

[12] = target: Thyrotropin-releasing hormone receptor (Homo sapiens) (UniProt P34981); experiment: qHTS for Small Molecule Agonists and Allosteric Enhancers of Human TRH Receptor: Validation Screen for Agonists (AID 493127;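 active means calcium activation more than 3 SD above the typical response in the agonist read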); conditions: TRH receptor agonist cell assay; at 2 µM; stronger effect = higher value
Thyrotropin-releasing hormone receptor (Homo sapiens), sequence (P34981 whole entry, looked up): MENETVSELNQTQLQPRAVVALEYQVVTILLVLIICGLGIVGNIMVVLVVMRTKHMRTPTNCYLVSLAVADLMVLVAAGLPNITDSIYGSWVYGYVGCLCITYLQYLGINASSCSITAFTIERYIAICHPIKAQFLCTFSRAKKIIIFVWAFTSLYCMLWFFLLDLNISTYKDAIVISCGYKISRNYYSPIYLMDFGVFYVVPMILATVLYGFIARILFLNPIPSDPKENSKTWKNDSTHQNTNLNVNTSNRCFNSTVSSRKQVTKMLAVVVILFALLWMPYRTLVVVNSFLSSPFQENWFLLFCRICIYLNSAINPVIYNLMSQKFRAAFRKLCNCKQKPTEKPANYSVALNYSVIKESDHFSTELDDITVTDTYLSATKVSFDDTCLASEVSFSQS
Summary of the method: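 TRHR cells loaded with fluo-8 calcium dye; FDSS kinetic fluorescence (Ex 480/Em 530) read at 1 s/cycle after 23 nL compound addition. Agonist-mode calcium response recorded before the 10 nM TRH (EC20) addition.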

[13] = target: Galactokinase (Homo sapiens) (UniProt P51570); experiment: qHTS Validation Assay for Inhibitors of Human Galactokinase (GALK) (AID 493189)
Galactokinase (Homo sapiens), sequence (P51570 whole entry, looked up): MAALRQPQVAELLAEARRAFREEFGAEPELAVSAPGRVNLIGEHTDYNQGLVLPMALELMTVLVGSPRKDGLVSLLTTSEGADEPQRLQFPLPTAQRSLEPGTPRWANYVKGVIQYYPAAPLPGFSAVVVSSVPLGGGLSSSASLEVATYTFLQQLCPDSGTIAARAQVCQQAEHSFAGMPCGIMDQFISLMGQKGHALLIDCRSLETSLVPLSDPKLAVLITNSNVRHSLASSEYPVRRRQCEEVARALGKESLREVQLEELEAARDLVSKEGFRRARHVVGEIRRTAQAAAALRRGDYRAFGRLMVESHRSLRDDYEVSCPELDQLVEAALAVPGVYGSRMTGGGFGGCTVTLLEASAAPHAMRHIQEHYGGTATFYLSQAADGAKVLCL
Summary of the method: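 Inhibition was measured as remaining ATP, detected by luciferase luminescence after a 1 h room-temperature reaction. Final conditions: 5 nM GALK, 100 uM galactose, 35 uM ATP, pH 8.0 HEPES buffer.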

[14] = Validation screen for small molecules that induce DNA re-replication in SW480 colon adenocarcinoma cells (AID 504364)
Summary of the method: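 SW480 cells (250/well) exposed 48 h at 37 C, 5% CO2, then Hoechst-stained 40 min. Nuclear DNA content imaged by fluorescence scanning (405 nm excitation, 500-530 nm emission); re-replication scored as increased nuclei with elevated intensity.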

[15] = target: Ferritin light chain (Equus caballus) (UniProt P02791); experiment: qHTS Validation Assay for Identification of Novel General Anesthetics (AID 2323); further: series mostly up to about 77 µM
Ferritin light chain (Equus caballus), sequence (P02791 2-175 limits assumed): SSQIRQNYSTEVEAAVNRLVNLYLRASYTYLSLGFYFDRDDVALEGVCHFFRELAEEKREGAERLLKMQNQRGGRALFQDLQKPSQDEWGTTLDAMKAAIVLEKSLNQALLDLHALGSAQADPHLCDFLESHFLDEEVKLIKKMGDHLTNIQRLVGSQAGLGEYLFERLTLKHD
Summary of the method: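 Competitive displacement of the profluorescent anesthetic 1-AMA (50% saturated, PBS) from 10 uM apoferritin, 10 min, room temperature. Activity is normalized 380/535 nm fluorescence; concentration-response fitted with a four-parameter Hill equation.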

[16] = target: Voltage-gated inwardly rectifying potassium channel KCNH2 (Homo sapiens) (UniProt Q12809); experiment: qHTS Assay for Small Molecule Inhibitors of the Human hERG Channel Activity (AID 588834);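 further: lower thallium flux fluorescence means stronger hERG block; nearly all actives have a fitted effect of over 50% in size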; further: potency means the concentration at half of the fitted maximal effect
Voltage-gated inwardly rectifying potassium channel KCNH2 (Homo sapiens), sequence (Q12809 whole entry, looked up): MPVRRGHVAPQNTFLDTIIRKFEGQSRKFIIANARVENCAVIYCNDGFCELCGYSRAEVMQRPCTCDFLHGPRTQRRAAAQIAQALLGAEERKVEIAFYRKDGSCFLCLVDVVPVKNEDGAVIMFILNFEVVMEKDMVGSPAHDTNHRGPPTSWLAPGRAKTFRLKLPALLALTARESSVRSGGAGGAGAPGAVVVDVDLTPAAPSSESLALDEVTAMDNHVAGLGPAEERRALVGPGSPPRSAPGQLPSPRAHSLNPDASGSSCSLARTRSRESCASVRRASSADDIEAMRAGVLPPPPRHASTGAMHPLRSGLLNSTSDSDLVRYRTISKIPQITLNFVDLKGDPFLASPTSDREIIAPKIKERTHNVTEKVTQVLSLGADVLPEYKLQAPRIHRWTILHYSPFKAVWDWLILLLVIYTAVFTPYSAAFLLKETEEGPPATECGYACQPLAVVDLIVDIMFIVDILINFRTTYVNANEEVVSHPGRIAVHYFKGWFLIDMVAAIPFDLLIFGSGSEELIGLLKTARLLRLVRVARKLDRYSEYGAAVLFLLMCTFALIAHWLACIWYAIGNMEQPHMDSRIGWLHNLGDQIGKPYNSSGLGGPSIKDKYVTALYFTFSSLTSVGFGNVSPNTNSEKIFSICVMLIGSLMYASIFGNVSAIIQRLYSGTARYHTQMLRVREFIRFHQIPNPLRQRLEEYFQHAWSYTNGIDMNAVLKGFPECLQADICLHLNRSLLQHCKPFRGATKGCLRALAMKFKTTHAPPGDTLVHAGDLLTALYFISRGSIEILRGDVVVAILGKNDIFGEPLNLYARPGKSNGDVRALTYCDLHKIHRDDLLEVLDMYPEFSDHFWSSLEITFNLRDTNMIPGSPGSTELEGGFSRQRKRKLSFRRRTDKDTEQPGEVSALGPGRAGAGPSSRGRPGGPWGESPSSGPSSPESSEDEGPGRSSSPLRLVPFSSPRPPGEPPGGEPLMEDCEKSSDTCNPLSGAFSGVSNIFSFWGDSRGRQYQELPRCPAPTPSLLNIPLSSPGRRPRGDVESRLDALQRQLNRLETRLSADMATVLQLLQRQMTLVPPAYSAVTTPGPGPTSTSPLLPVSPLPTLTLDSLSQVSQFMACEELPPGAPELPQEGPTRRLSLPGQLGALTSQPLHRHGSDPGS
Summary of the method: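 Kinetic FDSS fluorescence; U2OS + hERG BacMam (~100 virus particles/cell); FluxOR Tl+ flux; ~10 min cpd; AC50 (Hill).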

[17] = target: Glutathione peroxidase 1 (Homo sapiens) (UniProt P07203); experiment: Primary qHTS Assay for Inhibitors of Recombinant Selenoprotein Glutathione Peroxidase 1 (GPX1) (AID 1845191); further: nearly all actives have a fitted effect of over 65% in size
Glutathione peroxidase 1 (Homo sapiens), sequence (P07203 whole entry, looked up): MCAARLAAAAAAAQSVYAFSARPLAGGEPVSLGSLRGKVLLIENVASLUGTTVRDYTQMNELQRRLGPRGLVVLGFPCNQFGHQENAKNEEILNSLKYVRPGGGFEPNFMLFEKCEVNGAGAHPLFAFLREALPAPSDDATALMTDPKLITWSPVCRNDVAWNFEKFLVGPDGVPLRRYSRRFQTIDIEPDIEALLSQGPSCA
Summary of the method: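 Recombinant GPX1 (10 nM final) was preincubated with compound for 30 min at room temperature, then reacted with 1 mM GSH, 0.5 mM CHP, 0.5 mM NADPH and 100 nM glutathione reductase; NADPH fluorescence (340/450 nm) was read at 0 and 15 min.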

[18] = qHTS drug screen for cell cycle checkpoint inhibitors in PARPi-resistant BRCA-mutant ovarian cancer cell lines. (AID 1963452; calls by dose curve); conditions: PEO1/OlaR viability, CellTiter-Glo luminescence, 96 h, stronger effect = lower value
Summary of the method: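 PEO1, PEO4 and PEO1/OlaR ovarian cancer cells, 600 per well, exposed 96 h at 37C to a dilution series. Viability read by CellTiter-Glo luminescence, normalized to DMSO and empty wells; activity summarized as Z-AUC.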

Compound | Potency [1] | Potency [2] | Potency [3] | Potency [4] | Potency [5] | outcome [6] | Potency [7] | Potency [8] | Potency [9] | outcome [10] | outcome [11] | activation [12] | outcome [13] | outcome [14] | outcome [15] | Potency [16] | Potency [17] | Z-AUC [18] | Z-AUC ([18]; measured here: PEO1 parental Z-AUC) | Z-AUC ([18]; measured here: PEO4 Z-AUC)
CC(O)[C@@H](O)[C@H]1CNc2nc(N)[nH]c(=O)c2N1 (stereo partly drawn) | inactive | inactive | inactive | inactive | inactive | inactive | inactive | inactive | inactive | inactive | inactive | 0.0625% (inactive) | inactive | inactive | – | – | – | – | – | –
COc1ccc2c(c1)c(CC(=O)O)c(C)n2Cc1ccc(F)cc1 | inactive | inactive | inactive | inactive | inactive | inactive | – | inactive | – | inactive | inactive | 1.38% (inactive) | inactive | inactive | inactive | inactive | – | – | – | –
C[C@H](Cc1ccccc1)Nc1ncnc2c1ncn2[C@@H]1O[C@H](CO)[C@H](O)[C@H]1O | inactive | inactive | inactive | inactive | inactive | inactive | inactive | – | inactive | inactive | inactive | -2.69% (inactive) | inactive | inactive | inactive | inactive | – | – | – | –
Nc1ncnc2c1ncn2[C@@H]1O[C@H](CO)[C@H](O)[C@H]1O | inactive | inactive | inactive | inactive | inactive | inactive | inactive | inactive | inactive | inactive | inactive | 1.5% (inactive) | inactive | inactive | inactive | – | – | – | – | –
NS(=O)(=O)c1ccc(NC(=S)N2CCN(C/C=C/c3ccccc3)CC2)cc1 | – | – | – | – | – | – | – | – | – | – | – | – | – | – | – | – | inactive | 0.177 (inactive) | -0.364 | -0.0827
N[C@H](Cc1ccc(O)c(O)c1)C(=O)O | 10 µM (active) | inactive | inactive | inactive | inactive | inactive | inactive | inactive | 17.8 µM (active) | inactive | inactive | 0.688% (inactive) | inactive | inactive | inactive | inactive | – | – | – | –
CC(C)(C)[C@]1(O)CCN2CC3c4ccccc4CCc4cccc(c43)[C@@H]2C1 (stereo partly drawn) | inactive | inactive | 12.6 µM (active) and 11.2 µM (active) | 7.08 µM (active) and 14.1 µM (active) | inactive | – | – | – | inactive | – | inactive | – | inactive | inactive | – | 2 µM (active) | – | – | – | –
CCCC(=O)NCCc1c2n(c3ccc(OC)cc13)Cc1ccccc1-2 | – | inactive | – | inactive | inactive | inactive | inactive | – | inactive | inactive | inactive | -7.06% (inactive) | inactive | inactive | inactive | inactive | – | – | – | –
CC(N)=NCCCC(N)C(=O)O (stereo not drawn) | inactive | inactive | inactive | inactive | inactive | inactive | inactive | inactive | inactive | inactive | inactive | 0.938% (inactive) | inactive | inactive | inactive | inactive | – | – | – | –
CCCCC#Cc1nc(N)c2ncn([C@@H]3O[C@H](C(=O)NCC)[C@@H](O)[C@H]3O)c2n1 | inactive | inactive | – | – | inactive | inactive | 13.1 µM (active) | – | inactive | inactive | inactive | -0.438% (inactive) | inactive | inactive | inactive | inactive | – | – | – | –
CN1C[C@H](C(=O)N[C@]2(C)O[C@@]3(O)C4CCCN4C(=O)[C@H](Cc4ccccc4)N3C2=O)C[C@@H]2c3cccc4[nH]cc(c34)C[C@H]21 (stereo partly drawn) | inactive | inactive | – | – | inactive | – | 2.94 µM (active) | 2.33 µM (active) | – | inactive | inactive | 0.625% (inactive) | inactive | inactive | inactive | 11.2 µM (active) | – | – | – | –
OC[C@H]1O[C@@H](n2cnc3c(N[C@H]4CC5CCC4C5)ncnc32)[C@H](O)[C@@H]1O (stereo partly drawn) | inactive | inactive | inactive | inactive | inactive | inactive | inactive | inactive | inactive | inactive | inactive | 0.875% (inactive) | inactive | inactive | inactive | inactive | – | – | – | –
